# Results from article PMC7826789 (International Journal of Molecular Sciences, 2021).
# What was measured:
# Settings in all cases: Compound Concentration (nM):1000
# FGFR3 = tested on: FGFR3
# FGFR4 = tested on: FGFR4
# FGR = tested on: FGR
# FLT1 = tested on: FLT1
# FLT3(D835H) = tested on: FLT3(D835H)
# FLT3(D835V) = tested on: FLT3(D835V)
# FLT3(D835Y) = tested on: FLT3(D835Y)
# FLT3(ITD) = tested on: FLT3(ITD)
# FLT3(ITD,D835V) = tested on: FLT3(ITD,D835V)
# FLT3(ITD,F691L) = tested on: FLT3(ITD,F691L)
# FLT3(K663Q) = tested on: FLT3(K663Q)
# FLT3(N841I) = tested on: FLT3(N841I)
# FLT3(R834Q) = tested on: FLT3(R834Q)
# FLT3-autoinhibited = tested on: FLT3-autoinhibited
# FLT3 = tested on: FLT3
# FLT4 = tested on: FLT4
# FRK = tested on: FRK
# FYN = tested on: FYN
# GAK = tested on: GAK
# GCN2(Kin.Dom.2,S808G) = tested on: T1, GCN2(Kin.Dom.2,S808G)
# T1 construct: gene EIF2AK4
# 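Further: KINOMEscan scanMAX binding as percent activity remaining versus control; lower means stronger binding.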
Compound,Percent Control (FGFR3) [%],Percent Control (FGFR4) [%],Percent Control (FGR) [%],Percent Control (FLT1) [%],Percent Control (FLT3(D835H)) [%],Percent Control (FLT3(D835V)) [%],Percent Control (FLT3(D835Y)) [%],Percent Control (FLT3(ITD)) [%],"Percent Control (FLT3(ITD,D835V)) [%]","Percent Control (FLT3(ITD,F691L)) [%]",Percent Control (FLT3(K663Q)) [%],Percent Control (FLT3(N841I)) [%],Percent Control (FLT3(R834Q)) [%],Percent Control (FLT3-autoinhibited) [%],Percent Control (FLT3) [%],Percent Control (FLT4) [%],Percent Control (FRK) [%],Percent Control (FYN) [%],Percent Control (GAK) [%],"Percent Control (GCN2(Kin.Dom.2,S808G)) [%]"
Cl.O=C(Nc1ccc(Oc2ccc3[nH]c(NC(=O)c4ccco4)nc3c2)cc1)Nc1cc(C(F)(F)F)ccc1F [GW683134A],84,100,91,3.2,0.4,13,9.8,3.7,96,39,0.6,8.4,5.6,92,1.3,1.5,40,71,100,90
Nc1ncnc2occ(-c3ccc(NC(=O)Nc4cc(C(F)(F)F)ccc4F)cc3)c12 [GW770249X],77,69,100,2.9,0.9,4.1,11,2.9,52,27,0.5,0,0,33,0.1,0.7,12,95,100,99
CCS(=O)(=O)c1ccc(OC)c(Nc2ncc(-c3cccc(OC)c3)o2)c1 [GW580509X],44,100,41,54,0.5,0,42,8.2,0,30,10,0,18,40,5.9,13,39,48,38,82
COc1ccc2cc(-c3c(-c4ccncc4)nc(-c4ccc(S(C)(=O)=O)cc4C)n3C)ccc2c1 [SB-633825],76,85,63,100,79,74,99,100,80,81,93,96,95,100,92,54,76,78,59,100
CCn1c(-c2nonc2N)nc2c(C#CC(C)(C)O)nc(OCCNC)cc21.Cl [GSK949675],100,100,100,100,43,83,30,100,100,22,100,100,78,100,100,75,100,100,100,89
Cl.c1ccc(Cc2nc3ccc(Nc4ncnc5ccccc45)cc3[nH]2)cc1 [GR269666A],100,100,100,100,100,83,97,100,100,100,90,100,100,86,72,100,100,100,100,100
COc1cc(C)c(N(C)C(=O)CN(C)C)cc1Nc1nc(Nc2cccc(F)c2C(N)=O)c2cc[nH]c2n1 [GSK2219385],78,96,100,96,85,76,91,82,88,100,100,93,100,100,91,100,100,100,56,100
CCc1ccc(Oc2nccc(-c3c(-c4ccc(F)cc4)ncn3C3CCNCC3)n2)cc1 [SB-242719],100,91,87,100,88,100,100,99,89,93,96,69,90,100,71,95,99,96,84,100
C[C@@H](Oc1cc(-n2cnc3ccc(OC4CCN(C)CC4)cc32)sc1C(N)=O)c1ccccc1Cl [GSK579289A],86,79,91,75,9.4,0,38,38,15,8.2,17,8.1,18,87,18,81,93,86,69,39
CC(C)COC(=O)c1ccc2c(c1)/C(=C/Nc1ccc(S(N)(=O)=O)cc1)C(=O)N2 [GW416981X],100,100,99,83,1.6,0,1.1,3,0,0,42,11,18,45,42,100,100,98,40,96
NS(=O)(=O)c1ccc(N/N=C2\C(=O)Nc3ccc(Cl)cc32)cc1 [GW280670X],100,100,100,100,83,31,100,59,60,36,18,100,68,15,21,100,100,100,100,100
NS(=O)(=O)c1ccc(N/N=C2\C(=O)Nc3ccc(-c4cnco4)cc32)cc1 [GW276655],100,82,79,80,43,2.2,45,44,4.3,18,79,70,42,61,100,67,81,81,70,89
O=C(Nc1n[nH]c2nc(-c3ccc(O)cc3)c(Br)cc12)C1CC1 [SB-725317],100,100,100,89,29,2.9,33,68,35,37,66,100,72,96,64,84,100,100,81,96
Cc1cc(O)cc(C)c1/C=C/c1cncc(C(N)=O)c1 [GW435821X],100,100,64,100,77,31,75,100,100,100,99,100,81,100,95,100,45,70,75,100
NS(=O)(=O)c1ccc(N/N=C2\C(=O)Nc3ccc(C(=O)NCc4ccncc4)cc32)cc1 [GW300657X],82,100,100,80,52,0,46,64,0.6,17,92,50,68,74,82,77,100,96,66,100
CN(C)CCNC(=O)Nc1ccc(N(C)c2ccnc(Nc3ccc(CS(C)(=O)=O)cc3)n2)cc1.Cl [GW830900A],100,100,100,61,32,6.3,35,8.3,22,19,89,5.6,16,27,2.9,54,99,93,13,100
CC1=C(C(=O)Nc2ccc3[nH]ncc3c2)C(c2ccc3ccccc3c2)CC(=O)N1 (stereo not shown) [GSK270822A],73,58,76,89,94,65,78,100,73,79,100,80,98,100,89,100,61,83,90,100
NS(=O)(=O)c1ccc(N/N=C2\C(=O)Nc3ccc(C(=O)NCCc4c[nH]cn4)cc32)cc1 [GW300660X],100,100,100,100,52,0.8,62,80,1.8,4.1,100,100,45,100,90,100,100,100,100,100
Cl.O=S1CCN(Cc2ccc(-c3ccc4ncnc(Nc5ccc(OCc6ccccc6)c(F)c5)c4c3)o2)CC1 [GW576924A],100,100,100,100,100,99,83,100,100,100,93,100,100,87,90,100,100,100,100,100
Cl.O=C(O[C@H]1CN[C@H](C#Cc2cc3ncnc(Nc4ccc5c(cnn5Cc5ccccc5)c4)c3s2)C1)N1CCOCC1 [GSK200398A],100,89,96,99,96,87,89,98,88,92,66,100,92,89,77,100,90,81,88,44
